# Assay outcomes deposited in PubChem BioAssay by National Center for Advancing Translational Sciences (NCATS).
# D1 agonist: human D1 receptor agonism; HEK293 T-REx D1 cells, calcium flux, agonist mode; 1% of 360,000 active; P21728; activation, % at 2 µM; in the data active means activation above about 30%; further: 0% is about no effect
#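 Inducible HEK293 T-REx D1 cells, force-coupled to calcium signalling, were plated at 4000 cells/well with tetracycline and held overnight at 30 C. After no-wash calcium dye loading, compound-evoked calcium rise over 180 s flagged agonists.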
# DRD3 agonist: activates the human D3 dopamine receptor; 0.58% of 410,000 active; max activation, %; D3R DiscoveRx beta-arrestin cells, luminescence, 90 min; P35462; in the data active means max activation above about 30%; further: 0% is about no effect
# Target sequence (P35462 whole entry, looked up): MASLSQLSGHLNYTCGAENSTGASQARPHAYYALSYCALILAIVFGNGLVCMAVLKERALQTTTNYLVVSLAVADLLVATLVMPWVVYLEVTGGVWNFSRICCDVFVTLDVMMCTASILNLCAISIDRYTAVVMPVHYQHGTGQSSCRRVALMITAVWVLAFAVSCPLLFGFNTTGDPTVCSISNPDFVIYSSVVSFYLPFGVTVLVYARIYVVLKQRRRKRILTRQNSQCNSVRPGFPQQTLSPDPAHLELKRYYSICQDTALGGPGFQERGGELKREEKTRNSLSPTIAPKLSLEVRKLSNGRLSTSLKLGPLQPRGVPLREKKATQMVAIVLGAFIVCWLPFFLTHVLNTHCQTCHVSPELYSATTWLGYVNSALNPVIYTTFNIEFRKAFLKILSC
#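 Agonist-mode cell screen: cells plated at 1500/well and incubated overnight at 37 °C, then exposed to library compounds for 90 min at 37 °C. Detection reagent was added for 30–60 min at room temperature, and luminescence was read.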
# DRD3 antagonist: antagonists of human D3 dopamine receptor. D3R cells, DiscoveRx beta-arrestin luminescence, antagonist mode; active compounds read low. max response, negative = inhibition, %. AID 652054. 2.5% of 360,000 active; in the data active means max response below about -50%; inconclusive means no clear call, values can overlap the other calls; further: on the % scale 0 is the no-effect control and ±100 the full control effect
#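 Cells plated overnight at 1500 cells/well, then exposed to library compounds with dopamine controls for 90 minutes at 37 degrees C. DiscoveRx reagent added for 30–60 minutes at room temperature; luminescence read, quantitative HTS format.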
# D1 antag: antagonists of human D1 dopamine receptor | HEK293 TREx D1 cells, calcium flux, dopamine EC80; active compounds read low | activity change, negative = inhibition, % at 10 µM | 3.2% of 360,000 active | AID 504652; in the data active means activity change below about -30%; further: on the % scale 0 is the no-effect control and ±100 the full control effect
#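 HEK293 T-REx cells expressing inducible, force-coupled D1 receptor; no-wash Ca dye, 30–90 min RT. Cmpd → 180 s read at 1 Hz → EC80 DA → 180 s read.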
# D1 PAM: human D1 dopamine receptor positive modulation. HEK293 TREx D1 cells, calcium flux, dopamine EC20 potentiation. 0.036% of 360,000 active. potentiation, % at 10 µM; in the data active means potentiation above about 30%; further: 0% is about no effect
# Numbers without * were called inactive; ? = inconclusive; . = no result shown. Shown are actives, neighbours in structure and some others; about 6% of the full set was active somewhere.
SMILES,D1 agonist,DRD3 agonist,DRD3 antagonist,D1 antag,D1 PAM
C=CCNC(=S)NNC(=O)c1cccn(Cc2ccc(Cl)cc2Cl)c1=O,2,-12,-73*,25,-3
CCc1nnc(NS(=O)(=O)c2ccc(NC(=O)/C=C/C(=O)O)cc2)s1,2,-10,-62*,4,-5
CC(=O)c1cccc(OC(=O)c2ccc3c(=O)n4c(nc3c2)CCC4)c1,6,-17,1,-8,-1
COc1ccc(F)cc1-c1cc(C(=O)NCc2ccc(C(F)(F)F)cc2)[nH]n1,.,-21,-73*,.,.
O=C(CSc1ccc(Cl)cc1)N1CCN(c2ncc(C(F)(F)F)cc2Cl)CC1,11,15,10,-4,1
CN1CCN(c2ccc([N+](=O)[O-])c(-n3nc(-c4ccccc4)c4ccccc4c3=O)c2)CC1,0,2,-53*,-15,-6
CC(C)=CC(=O)Nc1ccc(Cl)cc1,3,0,-1,-11,1
CCc1cc2c(=O)c(-c3cnn(-c4ccccc4)c3)c(C)oc2c(CN2CCCCC2)c1O,1,37*,1,-4,6
COc1cc(/C=C2\SC(=S)N(NC(=O)c3ccccc3OC)C2=O)ccc1O,49*,-13,?,-7,10
COc1cccc(CNC(=O)C2CCCN(S(=O)(=O)c3cn(C)cn3)C2)c1 (stereo unspecified),1,3,.,2,0
CC(C)C[C@H]1CN=C(Nc2ccccc2)N1CC1CCCC1,4,5,26,0,0
CC1CC=C(O)C12OCC(C)(C)CO2 (stereo unspecified),.,-13,-2,.,.
OC(CNCc1ccncc1)c1ccccc1 (stereo unspecified),6,-12,-18,-2,-2
O=C(NCCc1ccc(Cl)cc1)c1ccc2c(c1)OCO2,4,2,-4,-29,-8
O=C1C=C(C#Cc2ccccc2)C[C@@H](c2ccc(F)cc2)C1,.,-8,-12,.,.
C/C(=C/c1oc2ccc(O)cc2c1[N+](=O)[O-])N(C)C,1,-3,-13,-4,-3
Cc1ccc(CS(=O)(=O)CCC(=O)NCc2cccs2)cc1,-1,0,-11,-32*,-8
CCC(C)NCCOc1cccc(Br)c1 (stereo unspecified),5,0,-72*,5,-3
COc1ccccc1N=Nc1ccc(O)c2ncccc12,0,-17,-90*,10,4
CCN(CC)S(=O)(=O)c1ccc(C(=O)Nc2cccc(C)c2)cc1,18,-10,-83*,-26,-2
NS(=O)(=O)c1ccc(N/N=C/c2ccc(C(=O)O)cc2)c([N+](=O)[O-])c1,1,0,-51*,6,-3
O=C(NC(=S)NNC(=O)c1ccccc1O)c1cccc([N+](=O)[O-])c1,4,43*,8,4,2
Nc1ccc(S(=O)(=O)NN=CC=Cc2ccccc2[N+](=O)[O-])cc1,.,-17,-65*,.,.
N#Cc1nc(Nc2ccc3ccccc3c2)nc(NC2CCCC2)n1,4,.,.,39,7
COc1ccc(Cl)cc1-c1cc(C(=O)NCc2cccc(Cl)c2)[nH]n1,.,-13,-71*,.,.
SMILES,D1 agonist,DRD3 agonist,DRD3 antagonist,D1 antag,D1 PAM
OCCC1CN(Cc2ccc(F)cc2)CCN1CCCc1ccccc1 (stereo unspecified),4,-18,-58*,4,-3
CCCC(=O)c1c[nH]c(C(=O)NCc2cccnc2)c1,0,-12,-88*,-5,-12
COc1ccccc1/C=C/C(=O)c1cc(Br)ccc1OC(=O)c1ccco1,.,-4,-56*,.,.
CCSC1=NCCN1C(=O)Cc1ccc(-c2ccccc2)cc1,4,6,6,-44*,-4
Cc1c(C(=O)Nc2cccc(F)c2)sc2nc(-c3cc4ccccc4oc3=O)[nH]c(=O)c12,-1,-24,.,-36*,4
C=CCN(C)CC/C=C1\c2ccccc2CSc2ccccc21,0,-6,-73*,-7,-9
Cn1c(CNc2nc3ccccc3n2C)nc2ccccc21,7,-11,-70*,-2,-3
Cc1cc(N2CCCCC2)nc(NCc2ccccc2)n1,81*,-12,-21,-50*,-8
COc1cccc(Cn2cccc(NC(=O)NC3CCCCC3)c2=O)c1,1,-1,-24,-31*,-8
CCCCn1c(N)c(N(CC(C)C)C(=O)c2cc3c(s2)CCCCC3)c(=O)[nH]c1=O,5,-2,7,7,-4
COc1ccc(CNC(=O)COc2cc3c(c4oc(=O)cc(C)c24)CCC(C)(C)O3)cc1,3,36*,24,-7,-1
CCCN1C(=O)C(=O)c2cc(C)ccc21,.,-31,-11,.,.
COc1ccc(CCNC2CCC(c3ccccc3)CC2)cc1 (stereo unspecified),19,-8,-65*,-15,-5
COCCCNC(=O)C1CCN(c2cc(C)nc3c(-c4ccc(OC)c(OC)c4)c(C)nn23)CC1,1,10,.,3,0
Cc1nc(N2CCN(c3ccccn3)CC2)c2c(C)c(C(=O)Nc3ccccc3F)sc2n1,0,7,15,-14,-3
O=C(CCN1CCN(c2ccc(F)cc2)CC1)Nc1ccc(F)cc1,4,-21,-82*,-2,-2
CCc1ccc(NC(=O)CSc2nc3c(sc4ccccc43)c(=O)n2CCCOC)cc1,1,-8,.,2,1
CCCCNC(=O)O[C@@H]1C[C@@H]2CCN3C(=O)CCC[C@H]([C@H]1CC)[C@H]23,1,9,12,11,-2
CCN1CCN(c2ncnc3c2cnn3-c2ccc(C)cc2)CC1,6,-1,.,9,-2
CCC(CC)=NNc1ccc(S(N)(=O)=O)cc1[N+](=O)[O-],9,0,-13,4,-7
COc1cccc(-n2c(=O)c3sccc3n(Cc3cc(=O)n4cc(Cl)ccc4n3)c2=O)c1,-1,7,.,-32*,0
Cc1cc(C)c(CN2CCN(C(=O)CC[C@H]3O[C@@H](n4ccc(=O)[nH]c4=O)[C@H](O)[C@@H]3O)CC2)c(C)c1,.,-13,-69*,.,.
COc1ccc(C(=O)NC(Oc2ccccc2)C(Cl)(Cl)Cl)cc1 (stereo unspecified),9,-1,-15,-80*,-10
O=C(Nc1ccccc1Br)c1cc(S(=O)(=O)NC2CCCCC2)ccc1F,3,-7,.,-8,0
Cc1ccc(S(=O)(=O)N(C)C)cc1NC(=O)COC(=O)c1ccc2ccccc2n1,0,-4,5,-55*,1
COCCNC(=O)C(=O)Nc1ccc2nc3n(c(=O)c2c1)CCCCC3,0,2,.,-52*,-4
CCCN1C(=O)CC(c2ccc(OC)c(OC)c2)C1=O (stereo unspecified),.,10,7,.,.
